# According to PMC11062922 (Nature Chemical Biology, 2023):
# Like-named read-outs stand apart in the source and are kept apart here.
# Key:
# [1] = system: AAK1; set-up: species or system human, MV4-11 + K-562 + COLO205 + SK-N-BE2 + OVCAR-8; conditions: read-out: apparent Kd, n = 1
# [2] = system: BMP2K; set-up: species or system human, MV4-11 + K-562 + COLO205 + SK-N-BE2 + OVCAR-8; conditions: read-out: apparent Kd, n = 1
# [3] = system: CLK1; set-up: species or system human, MV4-11 + K-562 + COLO205 + SK-N-BE2 + OVCAR-8; conditions: read-out: apparent Kd, n = 1
# [4] = system: CLK4; set-up: species or system human, MV4-11 + K-562 + COLO205 + SK-N-BE2 + OVCAR-8; conditions: read-out: apparent Kd, n = 1
# [5] = system: CSNK2A2; set-up: species or system human, MV4-11 + K-562 + COLO205 + SK-N-BE2 + OVCAR-8; conditions: read-out: apparent Kd, compound concentrations: 100 nM and 1000 nM (sheet 'Samples'), n = 1
# [6] = system: GSK3A; set-up: species or system human, MV4-11 + K-562 + COLO205 + SK-N-BE2 + OVCAR-8; conditions: read-out: apparent Kd, n = 1
# [7] = system: GSK3B; set-up: species or system human, MV4-11 + K-562 + COLO205 + SK-N-BE2 + OVCAR-8; conditions: read-out: apparent Kd, n = 1
# [8] = system: NUAK1; set-up: species or system human, MV4-11 + K-562 + COLO205 + SK-N-BE2 + OVCAR-8; conditions: read-out: apparent Kd, compound concentrations: 100 nM and 1000 nM (sheet 'Samples'), n = 1
# [9] = target: Q6ZSR9 (human, UniProt Q6ZSR9); set-up: species or system MV4-11 + K-562 + COLO205 + SK-N-BE2 + OVCAR-8; conditions: read-out: apparent Kd, n = 1
# Sequence of Q6ZSR9 (Q6ZSR9 whole entry, looked up): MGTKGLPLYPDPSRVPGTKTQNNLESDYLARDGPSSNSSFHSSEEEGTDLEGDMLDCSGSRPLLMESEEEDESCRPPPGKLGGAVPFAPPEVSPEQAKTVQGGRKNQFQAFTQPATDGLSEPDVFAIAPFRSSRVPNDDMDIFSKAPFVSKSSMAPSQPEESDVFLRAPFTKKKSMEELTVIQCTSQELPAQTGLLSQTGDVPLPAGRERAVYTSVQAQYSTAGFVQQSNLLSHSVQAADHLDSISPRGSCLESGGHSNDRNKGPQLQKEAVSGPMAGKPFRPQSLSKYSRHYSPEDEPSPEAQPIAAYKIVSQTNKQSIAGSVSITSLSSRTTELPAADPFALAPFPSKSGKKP
# [10] = system: FLT4; set-up: species or system human, MV4-11 + K-562 + COLO205 + SK-N-BE2 + OVCAR-8; conditions: read-out: apparent Kd, compound concentrations: 100 nM and 1000 nM (sheet 'Samples'), n = 1
# [11] = system: PAK4; set-up: species or system human, MV4-11 + K-562 + COLO205 + SK-N-BE2 + OVCAR-8; conditions: read-out: apparent Kd; compound concentrations: 100 nM and 1000 nM (sheet 'Samples'), CATDS: 2.0251882597793001E-2; n = 1
# [12] = system: RET; set-up: species or system human, MV4-11 + K-562 + COLO205 + SK-N-BE2 + OVCAR-8; conditions: read-out: apparent Kd; compound concentrations: 100 nM and 1000 nM (sheet 'Samples'), CATDS: 9.0906950139660506E-2; n = 1
# [13] = system: PKN1; set-up: species or system human, MV4-11 + K-562 + COLO205 + SK-N-BE2 + OVCAR-8; conditions: read-out: apparent Kd; compound concentrations: 100 nM and 1000 nM (sheet 'Samples'), CATDS: 2.3359167172179899E-2; n = 1
# [14] = system: MELK; set-up: species or system human, MV4-11 + K-562 + COLO205 + SK-N-BE2 + OVCAR-8; conditions: read-out: apparent Kd; compound concentrations:100 nM and 1000 nM (sheet 'Samples'); n = 1
# [15] = system: CSNK2A1;CSNK2A3; set-up: species or system human, MV4-11 + K-562 + COLO205 + SK-N-BE2 + OVCAR-8; conditions: read-out: apparent Kd; compound concentrations: 100 nM and 1000 nM (sheet 'Samples'), CATDS: 6.2614032961525998E-2; n = 1
# [16] = system: GAK; set-up: species or system human, MV4-11 + K-562 + COLO205 + SK-N-BE2 + OVCAR-8; conditions: read-out: apparent Kd; compound concentrations: 100 nM and 1000 nM (sheet 'Samples'), CATDS: 0.27765104438225702; n = 1
# [17] = compound concentrations:100 nM and 1000 nM (sheet 'Samples')
smiles,measurement,setting,value
COc1ccc(Nc2nccc(-c3ccc(NC(=O)c4cc5cc(F)ccc5[nH]4)cc3)n2)cc1 [GSK1229496A],potency estimated from few doses,"[1]; compound concentrations: 100 nM and 1000 nM (sheet 'Samples'), CATDS: 0.25032000609497101",1830 nM
CCN(CC)Cc1ccc(Nc2nccc(-c3cnn4ncccc34)n2)cc1 [GW780056X],potency estimated from few doses,"[1]; compound concentrations: 100 nM and 1000 nM (sheet 'Samples'), CATDS: 2.17265123337868E-2",1010 nM
same,potency estimated from few doses,"[2]; compound concentrations: 100 nM and 1000 nM (sheet 'Samples'), CATDS: 1.8132469854257299E-2",1950 nM
same,potency estimated from few doses,"[3]; compound concentrations: 100 nM and 1000 nM (sheet 'Samples'), CATDS: 3.2985166948547001E-2",346 nM
same,potency estimated from few doses,"[4]; compound concentrations: 100 nM and 1000 nM (sheet 'Samples'), CATDS: 3.0818268189282499E-2",403 nM
same,potency estimated from few doses,[5]; CATDS: 1.97839070790959E-2,1380 nM
same,potency estimated from few doses,"[6]; compound concentrations: 100 nM and 1000 nM (sheet 'Samples'), CATDS: 2.5871712918447001E-2",616 nM
same,potency estimated from few doses,"[7]; compound concentrations: 100 nM and 1000 nM (sheet 'Samples'), CATDS: 2.3506229340690101E-2",798 nM
same,potency estimated from few doses,[8]; CATDS: 0.242637090604084,11.6 nM
same,potency estimated from few doses,"[9]; compound concentrations: 100 nM and 1000 nM (sheet 'Samples'), CATDS: 2.1989322106712401E-2",971 nM
CS(=O)(=O)Nc1cccc(-c2ccc3c(NC(=O)C4CC4)n[nH]c3c2)c1 [SB-742864],potency estimated from few doses,"[1]; compound concentrations: 100 nM and 1000 nM (sheet 'Samples'), CATDS: 0.116591298752119",1410 nM
same,potency estimated from few doses,"[2]; compound concentrations: 100 nM and 1000 nM (sheet 'Samples'), CATDS: 0.11349645370011199",1510 nM
same,potency estimated from few doses,"[9]; compound concentrations: 100 nM and 1000 nM (sheet 'Samples'), CATDS: 0.100041705724795",2110 nM
COc1cc(Nc2nccc(-c3cnn4ncccc34)n2)cc(OC)c1 [GW801372X],potency estimated from few doses,"[1]; compound concentrations: 100 nM and 1000 nM (sheet 'Samples'), CATDS: 3.8573145954119099E-2",184 nM
same,potency estimated from few doses,"[2]; compound concentrations: 100 nM and 1000 nM (sheet 'Samples'), CATDS: 1.7916348880173499E-2",1820 nM
same,potency estimated from few doses,"[3]; compound concentrations: 100 nM and 1000 nM (sheet 'Samples'), CATDS: 0.124159144382542",18.2 nM
same,potency estimated from few doses,"[4]; compound concentrations: 100 nM and 1000 nM (sheet 'Samples'), CATDS: 0.10081286200227101",26.6 nM
same,potency estimated from few doses,[10]; CATDS: 1.8307563949858899E-2,1650 nM
same,potency estimated from few doses,"[6]; compound concentrations: 100 nM and 1000 nM (sheet 'Samples'), CATDS: 2.1356053852556199E-2",929 nM
same,potency estimated from few doses,"[7]; compound concentrations: 100 nM and 1000 nM (sheet 'Samples'), CATDS: 3.2546275447974102E-2",277 nM
same,potency estimated from few doses,[8]; CATDS: 5.2338687670537398E-2,94.5 nM
same,potency estimated from few doses,[11],1120 nM
same,potency estimated from few doses,"[9]; compound concentrations: 100 nM and 1000 nM (sheet 'Samples'), CATDS: 3.9611085380352497E-2",173 nM
CN(c1ccc(NC(=O)NCCN2CCOCC2)cc1)c1ccnc(Nc2ccc(CS(C)(=O)=O)cc2)n1.Cl [GW830365A],potency estimated from few doses,"[1]; compound concentrations: 100 nM and 1000 nM (sheet 'Samples'), CATDS: 5.9294254337115E-2",785 nM
same,potency estimated from few doses,"[2]; compound concentrations: 100 nM and 1000 nM (sheet 'Samples'), CATDS: 5.1935568412460401E-2",1150 nM
same,potency estimated from few doses,[10]; CATDS: 0.17294643484613401,109 nM
same,potency estimated from few doses,"[9]; compound concentrations: 100 nM and 1000 nM (sheet 'Samples'), CATDS: 5.6296915490776901E-2",904 nM
same,potency estimated from few doses,[12],308 nM
Cl.Cl.NC(CNC(=O)c1cc(Br)c(-c2ccnc3[nH]ccc23)s1)c1ccccc1.NC(CNC(=O)c1cc(Br)c(-c2ccnc3[nH]ccc23)s1)c1ccccc1 (stereo not shown) [GSK1322949A],potency estimated from few doses,"[1]; compound concentrations: 100 nM and 1000 nM (sheet 'Samples'), CATDS: 3.1655313708127797E-2",1070 nM
same,potency estimated from few doses,"[2]; compound concentrations: 100 nM and 1000 nM (sheet 'Samples'), CATDS: 4.4675050363511E-2",552 nM
same,potency estimated from few doses,"[4]; compound concentrations: 100 nM and 1000 nM (sheet 'Samples'), CATDS: 3.1125873030522201E-2",1120 nM
same,potency estimated from few doses,[13],2380 nM
same,potency estimated from few doses,"[9]; compound concentrations: 100 nM and 1000 nM (sheet 'Samples'), CATDS: 3.14131871336574E-2",1090 nM
CC(C)Nc1cc(-c2ccc3c(N)n[nH]c3c2)nc(N)n1 [GSK2221681A],potency estimated from few doses,[1]; [17],149 nM
same,potency estimated from few doses,[2]; [17],947 nM
same,potency estimated from few doses,[4]; [17],1550 nM
same,potency estimated from few doses,[14],1130 nM
same,potency estimated from few doses,[9]; [17],220 nM
O=C1N=C(NCc2cccs2)O/C1=C\c1ccc2ncccc2c1 [RO4624208-000],potency estimated from few doses,"[1]; compound concentrations: 100 nM and 1000 nM (sheet 'Samples'), CATDS: 0.10731748351682301",135 nM
same,potency estimated from few doses,"[2]; compound concentrations: 100 nM and 1000 nM (sheet 'Samples'), CATDS: 4.6084247955460698E-2",1920 nM
same,potency estimated from few doses,"[3]; compound concentrations: 100 nM and 1000 nM (sheet 'Samples'), CATDS: 0.227495449578137",23.7 nM
same,potency estimated from few doses,"[4]; compound concentrations: 100 nM and 1000 nM (sheet 'Samples'), CATDS: 0.59916054369274396",4.27 nM
same,potency estimated from few doses,[15],629 nM
same,potency estimated from few doses,[5]; CATDS: 6.3902524713508005E-2,590 nM
same,potency estimated from few doses,"[9]; compound concentrations: 100 nM and 1000 nM (sheet 'Samples'), CATDS: 0.11947964791327",103 nM
CNCc1ccc(-c2cc(-c3nc(-c4ccc(S(=O)(=O)C(C)C)cc4)cnc3N)on2)cc1 [VE-822],potency estimated from few doses,[1]; [17],1850 nM
same,potency estimated from few doses,[6]; [17],684 nM
same,potency estimated from few doses,[7]; [17],810 nM
same,potency estimated from few doses,[9]; [17],1240 nM
O=C1N=C(NCc2c(Cl)cccc2Cl)S/C1=C\c1ccc2ncccc2c1 [RO4600445-000],potency estimated from few doses,"[1]; compound concentrations: 100 nM and 1000 nM (sheet 'Samples'), CATDS: 0.26661690920713499",1130 nM
same,potency estimated from few doses,"[4]; compound concentrations: 100 nM and 1000 nM (sheet 'Samples'), CATDS: 0.27673451036998298",1050 nM
same,potency estimated from few doses,"[9]; compound concentrations: 100 nM and 1000 nM (sheet 'Samples'), CATDS: 0.220638600653874",1680 nM
CCCc1cc(N2CCCN(C)CC2)nc2sc3c(N)ncnc3c12 [BI00604564],potency estimated from few doses,"[1]; compound concentrations: 100 nM and 1000 nM (sheet 'Samples'), CATDS: 0.13729874027545599",1990 nM
same,potency estimated from few doses,[16],516 nM
same,potency estimated from few doses,"[9]; compound concentrations: 100 nM and 1000 nM (sheet 'Samples'), CATDS: 0.16382983501134099",1310 nM
Cc1ccccc1C1=C(c2cn(C)c3ccccc23)C(=O)NC1=O [RO0317612-000],potency estimated from few doses,"[1]; compound concentrations: 100 nM and 1000 nM (sheet 'Samples'), CATDS: 0.12392874635964",1650 nM
CS(=O)(=O)Nc1ccc(-c2ccnc3[nH]ccc23)cc1 [GSK993273A],potency estimated from few doses,[1]; [17],1890 nM
same,potency estimated from few doses,[2]; [17],2000 nM
same,potency estimated from few doses,[3]; [17],1110 nM
same,potency estimated from few doses,[4]; [17],1440 nM
same,potency estimated from few doses,[9]; [17],2010 nM
